Our source for the Pct of control values is publication PMC12751014, “Non-Catalytic Inhibitors of the p38/MK2 Interface: Repurposing Approved Drugs to Target Neuroinflammation in Alzheimer’s Disease” (Journal of Medicinal Chemistry, 2025).

Hit rate of the full screen: of about 1,900 compounds, about 50 (3%) showed an effect of 50% or more. The sample as a whole holds a higher share of strong results than the screen did. *1 amine or outer side, *2 acyl side, *3 side chain or, on linkers, in order; H or OH if unused. Where a SMILES comes first, the peptide text is derived from it. Bridges are numbered along the chain shown (N, C = ends). [ ]: non-standard residue; d: D form. The star is where a group is joined. ξ: configuration not given here. pTerphenylCO(4''-OnC5H11) = CCCCCOc1ccc(-c2ccc(-c3ccc(C(=O)*)cc3)cc2)cc1; ξOrn(4,5-diOH) = O=C(C(CC(O)C(O)N[*:3])N[*:1])[*:2]; ξhTyr(βξ-OH,γξ-OH) = NC(C(=O)O)C(O)C(O)c1ccc(O)cc1; ξPro(3ξ-OH,4ξ-Me) = CC1CNC(C(=O)O)C1O; Hyp = O=C(O)[CH]1C[CH](O)CN1

p38/MK2 protein–protein interaction (VF-p38α / GST-MK2), sequence (Q16539 2-360 limits assumed): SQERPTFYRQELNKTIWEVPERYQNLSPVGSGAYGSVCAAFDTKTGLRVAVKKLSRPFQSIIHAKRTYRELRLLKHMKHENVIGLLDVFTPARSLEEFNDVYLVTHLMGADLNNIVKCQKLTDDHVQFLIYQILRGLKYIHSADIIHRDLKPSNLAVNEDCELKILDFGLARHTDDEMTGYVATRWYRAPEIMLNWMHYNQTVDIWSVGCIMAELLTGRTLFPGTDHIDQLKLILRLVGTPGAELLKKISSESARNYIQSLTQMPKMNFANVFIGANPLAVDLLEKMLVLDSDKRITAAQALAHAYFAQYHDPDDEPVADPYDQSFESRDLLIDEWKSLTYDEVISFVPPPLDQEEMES

The assay has as its target p38/MK2 protein–protein interaction (VF-p38α / GST-MK2) (Homo sapiens, UniProt Q16539). In words: primary screen, percent of control activity; higher = less effect of the substance. Details: species or system HEK293T cell lysate transfected with VF-p38α and GST-MK2; unclear (methods say 'quintuplet replicates'). The procedure:
The TR-FRET assay was conducted in a 1536-well plate (Corning, catalog no. 3724) with HEK293T cell lysate transfected with VF-p38α and GST-MK2. Cell-lysate concentration was optimized with a titration experiment. Anti-Flag-Tb and anti-GST-d2 antibodies (Revvity, catalog no. 61FGBTLB) were used to couple p38α and MK2, respectively. A multiple-drop Combi dispenser (Thermo Scientific) combined reaction mixtures in quintuplet replicates. The TR-FRET signals were measured using a BMG Labtech PHERAstar FSX plate reader and normalized to the percent of DMSO control.
Take `CS(=O)(=O)c1ccc(-c2cnc(N)c(C(=O)Nc3ccccc3)n2)cc1`: the Pct of control was 101%.

Consider `CN(CC(=O)N(Cc1ccc(C2CCCCC2)cc1)c1ccc(C(=O)O)cc1)S(=O)(=O)c1c(F)c(F)c(F)c(F)c1F`, for which the Pct of control was determined as 24.1%. The compound `Cc1cc(NC(=O)c2cccc(NC(=O)C=CCN(C)C)c2)ccc1Nc1nccc(-c2cccnc2)n1` yielded a Pct of control of 80.7%. The same measure for `CC12CCC3c4ccc(O)cc4CCC3C1CCC2=O` (centres unmarked): 88.5%; for `CN(c1ncccc1CNc1nc(Nc2ccc3c(c2)CC(=O)N3)ncc1C(F)(F)F)S(C)(=O)=O.Cl`: 76.7%; for `Nc1nccc(Oc2ccc(NC(=O)c3c[nH]cc(-c4ccc(F)cc4)c3=O)cc2F)c1Cl`: 73.2%. Under `CC(C)c1cc(C(C)C)c(CC(=O)NS(=O)(=O)Oc2c(C(C)C)cccc2C(C)C)c(C(C)C)c1` stands 36.9%. `CN1C(C(=O)Nc2ccccn2)=C(O)c2sc(Cl)cc2S1(=O)=O` showed a Pct of control of 94.2%. Turning to `C[C@@H]1C/C=C/C=C/C=C/C=C/[C@H](O[C@@H]2O[C@H](C)[C@@H](O)[C@H](N)[C@@H]2O)C[C@@H]2O[C@](O)(C[C@@H](O)C[C@H]3O[C@@H]3/C=C/C(=O)O1)C[C@H](O)[C@H]2C(=O)O`, the Pct of control came to 97.8%. Under `Cc1nn(-c2ccccc2)c(C)c1C=NN1CCN(Cc2ccccc2)CC1` stands 85.5%. With `CC1C=CC=CCCC=CC=CC=CC=CC(OC2OC(C)C(O)C(N)C2O)CC2OC(O)(CC(O)C(O)CCC(O)CC(O)CC(O)CC(=O)OC(C)C(C)C1O)CC(O)C2C(=O)O` (centres unmarked), the Pct of control came to 94.3%. Under `COc1ccc(-c2nc3ccc(C4=NNC(=O)CC4C)cc3[nH]2)cc1` (centres unmarked) stands 74.1%. The same measure for `CCOC(=O)c1ccc(C#Cc2ccc3c(c2)C(C)(C)CCS3)nc1`: 106%; for `O=C(NCC1(c2nc(-c3ccccc3)cs2)CCOCC1)c1cccc(-c2noc(C(F)(F)F)n2)c1`: 114%. As to `O=C(C=Cc1ccc2ccccc2n1)c1ccncc1`, the Pct of control was 39.1%. In turn, `COc1ccc(C2CC(=O)c3c(O)cc(O)cc3O2)cc1O` (centres unmarked) returned a Pct of control of 90.9%.

On to `COc1cc2nc(N(C)CCCNC(=O)C3CCCO3)nc(N)c2cc1OC.Cl` (centres unmarked), for which the Pct of control is 17.9%. Compound `CN(C)c1ccc(-c2nc3ncc(Cl)c(N4CCN(CC(=O)Nc5nccs5)CC4)c3[nH]2)cc1` had a Pct of control of 97.9%. Regarding `CC(NC(=O)C(O)c1cc(F)cc(F)c1)C(=O)NC1C(=O)N(C)c2ccccc2-c2ccccc21` (centres unmarked), the Pct of control was determined as 105%. With `CC(=Cc1ccc(C(=O)O)cc1)c1ccc2c(c1)C(C)(C)CCC2(C)C`, the Pct of control stood at 78.8%. As for `CC(=O)OC1(C(C)=O)CCC2C3CC(C)C4=CC(=O)CCC4(C)C3CCC21C` (centres unmarked), the Pct of control amounted to 87%. As to `O=C(COc1cccc2c(=O)[nH]ccc12)c1ccccc1`, the Pct of control is listed as 89.7%.

With `CC(=O)NS(=O)(=O)c1ccc(NC(=O)c2ccccc2C(=O)O)cc1`, the Pct of control was found to be 96.2%. Under `CN(C)C1C(=O)C(C(N)=O)=C(O)C2(O)C(=O)C3=C(O)c4c(O)cccc4C(C)(O)C3C(O)C12.O.O` (centres unmarked) stands 48.8%. The same measure for `c1ccc(CNc2nc(NCc3ccccc3)c3ccccc3n2)cc1`: 74.5%; for `NC(=O)c1cccc(-c2cccc(OC(=O)NC3CCCCC3)c2)c1`: 91.2%. Under `c1ccc(Cn2c(-c3ccc(OCC(C4CCNCC4)n4c(-c5ccccc5)nc5ccccc54)cc3)nc3ccccc32)cc1` (centres unmarked) stands 21.2%; under `CCn1nc(C(=O)O)c(=O)c2cc3c(cc21)OCO3`, 86.4%; under `O=C(O)C=CC(=O)O.c1ccc2nc(N3CCNCC3)ccc2c1`, 98.6%. For the compound `COc1cccc2c1C(=O)c1c(O)c3c(c(O)c1C2=O)CC(O)(C(=O)CO)CC3OC1CC(N)C(OC2CCCCO2)C(C)O1` (centres unmarked), the Pct of control is reported as 56.6%. Regarding `Br.Cc1ccc(C(=O)Cn2c3c(sc2=N)CCCC3)cc1`, the Pct of control is 96.8%.

Compound `Cc1ccc(C(=O)N(CCCN)C(c2nc3cc(Cl)ccc3c(=O)n2Cc2ccccc2)C(C)C)cc1` (centres unmarked) showed a Pct of control of 97.1%. Under `CN1CCN(C2CCN(C(=O)Nc3cc(Oc4ccc(NC(=O)C5(C(=O)Nc6ccc(F)cc6)CC5)c(F)c4)ccn3)CC2)CC1` stands 46.1%; under `N#Cc1c(O)c2c(-c3ccc(-c4ccccc4O)cc3)csc2[nH]c1=O`, 94.7%; under `Cc1ccc(CNc2ncnc3ccc(-c4ccc(CO)o4)cc23)o1`, 69.2%. Take `CCOC(=O)C1=C(COCCN)NC(C)=C(C(=O)OC)C1c1ccccc1Cl.O=S(=O)(O)c1ccccc1` (centres unmarked): the Pct of control turned out to be 91.6%. The same measure for `CC(C)c1onc(-c2c(Cl)cccc2Cl)c1COc1ccc(C=Cc2cccc(C(=O)O)c2)c(Cl)c1`: 16.5%; for `Oc1c(Br)cc(Br)c2cccnc12`: 104%; for `O=C(CCCCCCC(=O)Nc1ccccc1)NO`: 102%.

As for `CN1C(=O)CCS(=O)(=O)C1c1ccc(Cl)cc1` (centres unmarked), the Pct of control came out at 95.4%. The same measure for `Cl.Cn1c(CCCC(=O)O)nc2cc(N(CCCl)CCCl)ccc21`: 99.1%; for `Cl.c1ccc2c(CC3=NCCN3)cccc2c1`: 94.8%. Under `N#CC(c1ccc(Cl)cc1)c1c(Cl)cc(-n2ncc(=O)[nH]c2=O)cc1Cl` (centres unmarked) stands 72%. As to `O=c1c2ccccc2nc2n1CCc1c-2[nH]c2ccccc12`, the Pct of control amounted to 100%. The same measure for `CC(C)NC[C@H](O)COc1ccc(CCOCC2CC2)cc1.Cl` [S4085]: 94.4%. `CN(C)c1ccc(C(=O)NCCCCCCC(=O)NO)cc1` came in with a Pct of control of 96.2%. Under `CCCCCOc1ccc(-c2ccc(-c3ccc(C(=O)NC4CC(O)C(O)NC(=O)C5C(O)C(C)CN5C(=O)C(C(C)O)NC(=O)C(C(O)C(O)c5ccc(O)cc5)NC(=O)C5CC(O)CN5C(=O)C(C(C)O)NC4=O)cc3)cc2)cc1` (stereo not drawn) ({pTerphenylCO(4''-OnC5H11)}-[ξOrn(4,5-diOH)]T[Hyp][ξhTyr(βξ-OH,γξ-OH)]T[ξPro(3ξ-OH,4ξ-Me)]; lactam 1-C; configuration not given here) stands 11.4%; under `CCc1oc2ccccc2c1C(=O)c1cc(Br)c(O)c(Br)c1`, 103%; under `CCN(C(=O)c1c(O)c2c(Cl)cccc2n(C)c1=O)c1ccccc1`, 88.3%. Regarding `CC1OC(Oc2c(-c3cc(O)c(O)c(O)c3)oc3cc(O)cc(O)c3c2=O)C(O)C(O)C1O` (centres unmarked), the Pct of control came to 74%. Regarding `CN1CCC(OC(c2ccccc2)c2ccccc2)CC1.Cl`, the Pct of control is recorded as 89.1%. `CCC(C)n1ncn(-c2ccc(N3CCN(c4ccc(OCC5COC(Cn6cncn6)(c6ccc(Cl)cc6Cl)O5)cc4)CC3)cc2)c1=O` (centres unmarked) gave a Pct of control of 88.6%. Under `Cc1cccc(C#Cc2ccccc2)n1` stands 29.7%; under `Cc1cc([N+](=O)[O-])ccc1NS(=O)(=O)c1cc(Cl)ccc1Cl`, 87.8%; under `COc1c(C)cnc(Cn2cnc3c(Cl)nc(N)nc32)c1C`, 111%. The same measure for `CC(COc1ccccc1)N(CCCl)Cc1ccccc1.Cl` (centres unmarked): 85.4%; for `N#CC(=Cc1ccc(O)c(O)c1)C(=O)NCc1ccccc1`: 95.3%. Take `CN(C)CCOC(C)(c1ccccc1)c1ccccn1.O=C(O)CCC(=O)O` (centres unmarked): the Pct of control amounted to 101%.

For the compound `COc1ccc2cccc(CCNC(C)=O)c2c1`, the Pct of control turned out to be 90.6%.

Turning to `CC1(C)CCC2=C(O1)c1ccccc1C(=O)C2=O`, the Pct of control worked out at 102%. Under `CN1CCCC1c1cccnc1.O=C(O)C(O)C(O)C(=O)O.O=C(O)C(O)C(O)C(=O)O` (centres unmarked) stands 91.9%; under `O=c1c(-c2ccc(O)cc2)coc2cc(O)cc(O)c12`, 102%; under `CS(=O)(=O)c1ccc(C2=C(c3ccccc3)C(=O)OC2)cc1`, 26.5%. Consider `Nc1ccccc1NC(=O)c1ccc(CNC(=O)OCc2cccnc2)cc1`, for which the Pct of control is on record as 96.2%. Under `c1cc(-c2cnn3cc(-c4ccc(N5CCNCC5)cc4)cnc23)c2cccnc2c1` stands 10.1%; under `COc1cc(OC)c(OC)cc1C=O`, 91.5%; under `Cc1cccc(N(C)C(=S)Oc2ccc3ccccc3c2)c1`, 101%.

`COc1ccc(S(=O)(=O)N(C(C)=O)c2ccccc2C=Cc2cc[n+]([O-])cc2)cc1` gave a Pct of control of 89.4%. `Cn1cc(-c2ccc3ncc(Cc4ccc5ncccc5c4)n3n2)cn1` had a Pct of control of 93.2%.

On to `O=C(c1ccccc1)c1ccc2n1CCC2C(=O)O` (centres unmarked), for which the Pct of control was 97.5%. Under `O=C(c1cncc(Br)c1)N1CCC(N2CCCC2)CC1` stands 85.2%; under `O=C1c2c(O)ccc(O)c2C(=O)c2c(NCCNCCO)ccc(NCCNCCO)c21`, 45.7%; under `Cc1c(Cl)cccc1Nc1ccccc1C(=O)O`, 99.2%.

`Cc1coc2c1C(=O)C(=O)c1c-2ccc2c1CCCC2(C)C` registered a Pct of control of 79.4%. Under `COC1C=CC=C(C)C(=O)NC2=CC(=O)C(NCCN(C)C)=C(CC(C)CC(OC)C(O)C(C)C=C(C)C1OC(N)=O)C2=O.Cl` (centres unmarked) stands 96.9%; under `CN(C)C1C(=O)C(C(N)=O)=C(O)C2(O)C(=O)C3=C(O)c4c(O)cccc4C(C)(O)C3C(O)C12` (centres unmarked), 90.8%. `Cc1nc(NC(=O)N2CCCC2C(N)=O)sc1-c1ccnc(C(C)(C)C(F)(F)F)c1` (centres unmarked) displayed a Pct of control of 108%.
